# D1 antagonist – blocks dopamine activation of the human D1 receptor; HEK293 TREx D1 cells, calcium flux, dopamine EC80; active compounds read low; activity change, negative = inhibition, % at 10 µM; 360,000 compounds, 3.2% hits; in the data active = activity change below about -30%; also: % is scaled to controls: 0 for no effect and ±100 for the full control effect
# Target sequence (P21728 whole entry, looked up): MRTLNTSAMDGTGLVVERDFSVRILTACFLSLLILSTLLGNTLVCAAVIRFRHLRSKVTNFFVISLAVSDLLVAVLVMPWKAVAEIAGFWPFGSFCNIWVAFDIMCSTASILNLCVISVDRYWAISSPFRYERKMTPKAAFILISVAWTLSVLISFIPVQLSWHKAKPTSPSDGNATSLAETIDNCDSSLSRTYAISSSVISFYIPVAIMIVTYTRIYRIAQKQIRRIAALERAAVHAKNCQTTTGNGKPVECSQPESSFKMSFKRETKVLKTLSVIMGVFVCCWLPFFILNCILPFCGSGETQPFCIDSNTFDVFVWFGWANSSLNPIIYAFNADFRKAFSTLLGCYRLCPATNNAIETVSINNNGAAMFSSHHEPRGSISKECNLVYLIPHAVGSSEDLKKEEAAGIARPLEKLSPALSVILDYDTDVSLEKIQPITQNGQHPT
#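 Allosteric or orthosteric antagonism assessed as attenuation of the calcium response to EC80 dopamine, added 180 s after compound, in induced HEK293 Trex D1 cells loaded with no-wash calcium dye.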
# D1 potentiator – potentiators of human D1 dopamine receptor; P21728; HEK293 TREx D1 cells, calcium flux, dopamine EC20 potentiation; potentiation, % at 10 µM; 360,000 compounds, 0.036% hits; AID 504651; in the data active = potentiation above about 30%; also: 0% is about no effect
# D1 agonist – activates the human D1 dopamine receptor; P21728; HEK293 T-REx D1 cells, calcium flux, agonist mode; activation, % at 2 µM; 360,000 compounds, 1% hits; AID 504660; also: 0% is about no effect
#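 Tetracycline-induced HEK293 TREx D1 cells, force-coupled to calcium signalling, were dye-loaded with a no-wash calcium kit. Compound was pin-added after a 10 s baseline. Fluorescence was read kinetically at 1 cycle/s for 180 s, with calcium rises flagged as agonism.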
# TRHR enhancer – TRH receptor (human) allosteric enhancement; P34981; TRHR cells, fluo-8 calcium fluorescence, EC20 TRH enhancement; enhancement, % at 2 µM; 360,000 compounds, 0.66% hits; AID 493056; in the data active = enhancement above about 30%; also: 0% is about no effect
#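 Enhancer read-out: after compound pinning and an initial kinetic agonist-mode read, an EC20 of TRH (10 nM final) was injected and fluo-8 calcium signal (Ex 480/Em 530) followed at 1 s/cycle for 100 cycles in TRHR-expressing cells.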
# TRHR ag – activates the human TRH receptor. TRHR cells, calcium flux fluo-8, FDSS agonist mode. 360,000 compounds, 0.18% hits. P34981. AID 493084. activation, % at 2 µM; also: 0% is about no effect
#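 Steps: seed TRHR cells overnight; add fluo-8 no-wash Ca dye, RT 30 min–1.5 h; record 10 s baseline; pin-transfer compounds; monitor fluorescence 1 cycle/s for the agonist window. Calcium increases flag candidate agonists.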
# * = called active by the depositor; . = no result shown; ! = a repeat was not active. Compounds with a hit are over-represented: about 4.7% of the library has one in this group of screens. Rule as the data show it, unless noted: active = activation above about 30%; inactive = the rest.
SMILES,D1 antagonist,D1 potentiator,D1 agonist,TRHR enhancer,TRHR ag
O=C(CCc1ccccc1)NCCC1=CCCCC1,-33*,14,2,7,0
CCOc1ccc2noc3c2c1C(=O)c1ccccc1-3,-24,2,98*,1,46*
Cc1ccc(C)c(NC(=O)Cn2c(=O)n(CC3CCCO3)c(=O)c3ccccc32)c1 (stereo not drawn),-2,3,1,1,-1
COc1ccc(-c2c(-c3cc(OC)cc(OC)c3)n(C)c3ccc(-c4cc(F)cc(OC)c4)cc23)cc1,.,-3,-2,-5,0
O=c1nc(/C=C/c2ccc(-c3ccc(F)cc3)o2)cc(C(F)(F)F)[nH]1,-20,0,98*,15,26
CCOC(=O)c1c(C)[nH]c(C)c1S(=O)(=O)N(C)CC(=O)Nc1cc(Cl)ccc1OC,-4,-3,1,1,0
CCc1ccc(NC(=O)C2CCCN(S(=O)(=O)c3ccc4c(c3)CCCN4C(C)=O)C2)cc1 (stereo not drawn),-32*!,-10,3,15,0
COc1ccc(COc2ccccc2C(=O)NCc2ccccc2)cc1F,-37*,-3,12,-8,1
Cc1nc(=O)c(-c2ccccc2)c(C)n1CCCCCC(=O)O,-7,0,3,-2,1
O=C(NCC1CCCO1)c1cccc(NC(=O)c2ccccc2)c1 (stereo not drawn),-31*,3,3,3,0
S=c1[nH]c2ccc(Cc3ccc4[nH]c(=S)[nH]c4c3)cc2[nH]1,-3,-2,3,-2,1
CCOc1ccc(-c2nc(CSCC(=O)NCc3ccc(C)cc3)c(C)o2)cc1,0,-3,5,11,0
COC(=O)CSC1=NS(=O)(=O)c2ccccc21,-5,-4,3,39*,2
C/C(=C\C=C(C#N)C#N)c1cc(C#N)c(N)o1,21,-9,63*,-6,11
Nc1cc[n+](CC(=O)Nc2ccccc2)cc1,-6,-3,1,2,0
COc1ccc(NC(=S)N2CCC(Cc3ccccc3)CC2)cc1OC,-53*,-11,3,1,-1
CCn1nc(-c2ccccc2)c(-c2ccccc2)c(C(=O)Nc2ccccc2C(N)=O)c1=O,-42*,0,7,-5,0
CCCCn1c(N)c(N(Cc2ccccc2OC)C(=O)c2ccc(N3CCCC3=O)cc2)c(=O)[nH]c1=O,6,5,5,8,0
O=c1cc(N2CCN(c3ccc(F)cc3)CC2)[nH]c(=O)n1-c1cccc(Br)c1,2,-2,0,-4,1
CN(C)c1ccc(CNC(=O)C2CCCN(S(=O)(=O)c3ccc4c(c3)oc(=O)n4C)C2)cc1 (stereo not drawn),2,-1,2,5,0
Cn1c(=O)n(Cc2ccccc2)c(=O)c2c1nc1n2CCN1c1ccccc1,-27,-4,-1,1,0
Cc1cc(OCc2cc(C(=O)N(C)CCCN3CCOCC3)no2)cc(C)c1Cl,-16,-18,35*,5,0
Cc1ccc(OCC(=O)Nc2c(C)nn(-c3ccccc3)c2C)c(Br)c1,-37*,-4,15,-3,0
S=C(NCCc1ccccc1)Nc1nccs1,-19,-6,4,-3,2
COc1cc(/C=C/C(=O)NCc2cccnc2)cc(OC)c1OC,-15,-3,3,1,0
SMILES,D1 antagonist,D1 potentiator,D1 agonist,TRHR enhancer,TRHR ag
Cc1cc(=O)oc2ccc(OCC(=O)N(Cc3ccc(F)cc3)Cc3ccco3)cc12,-42*,-6,17,-5,0
CCCCN(CCCC)CCNC(=O)c1cn(C)c2ccc(S(=O)(=O)N3CCOCC3)cc2c1=O,-35*,1,0,-1,-1
CC1=C(C(N)=O)C(c2cccc(Br)c2)n2nc(SCc3ccccc3)nc2N1 (stereo not drawn),1,1,3,-1,1
COc1ccc(CCNC(=O)C(=O)NCC2OCCN2S(=O)(=O)c2ccc3c(c2)OCCO3)cc1OC (stereo not drawn),-75*,-24,-1,0,1
CC1(C)SCC(C(=O)O)NC1=O (stereo not drawn),-34*,5,2,-5,0
COc1cccc(CNC(=O)CCc2c(C)nn(-c3ccc(N4CCCC4)nn3)c2C)c1,-40*,-6,0,11,0
COc1ccc(C)cc1-n1c(-c2ccncc2)n[nH]c1=S,-32*,-4,1,4,0
COc1ccc(CNC(=O)CN(c2ccccc2)S(=O)(=O)N(C)C)cc1,-32*!,-4,1,-17,0
Cc1cccc(C(=O)N2CCNC(=O)C2CC(=O)Nc2ccc(F)cc2)c1 (stereo not drawn),4,7,2,2,0
CCn1cc(C(=O)NCCc2ccc(C)cc2)c(=O)c2cc(S(=O)(=O)N3CCc4ccccc4C3)ccc21,-7,3,-1,6,1
COc1ccc(C(=O)Nc2n[nH]c(-c3ccncc3)n2)cc1,-47*,-3,4,1,0
COc1ccc(CCNC(=O)C23CN(Cc4ccccc4)CC2C(c2cccc([N+](=O)[O-])c2)=NO3)cc1 (stereo not drawn),21,0,3,0,0
CSCCC(NC(=O)c1ccco1)C(=O)N(C)CC(=O)Nc1ccccc1Br (stereo not drawn),6,-2,1,-3,0
Cc1ccc2c(c1)c(=O)c(C(=O)c1ccncc1)cn2CC(=O)Nc1c(C)cccc1C,4,-1,0,-4,1
COc1ccc(C(=O)N2CCN(c3ccccc3OC)CC2)cc1,-8,-10,4,-2,2
COc1ccccc1N1CCN(C(=S)Nc2ccc(F)cc2)CC1,-28,1,8,0,1
CCCc1cc(C(=O)NNC(=S)NCC)c2ccccc2n1,-15,-10,3,-1,-1
CC(=O)c1ccc(NC(=O)C2CCN(c3nnc(C)c4c(C)n(-c5ccccc5)nc34)CC2)cc1,1,-2,3,-7,0
CCOC(=O)c1cccc(NC(=O)CC(c2cc(OC)c(OC)c(OC)c2)N2Cc3ccccc3C2=O)c1 (stereo not drawn),-18,-2,1,1,-1
CC(C)N1CCN(c2ccc(OC[C@H]3CO[C@](Cn4cncn4)(c4ccc(Cl)cc4Cl)O3)cc2)CC1,-44*,2,62*,0,-1
COc1ccc(C2CC(c3ccccc3)=NN2c2ccc(N)cc2)cc1 (stereo not drawn),-30*,-3,8,-1,1
Cc1cc(C)cc(-n2ccnc2SCC(=O)Nc2ccccc2F)c1,-22,-6,6,-2,0
COc1ccc(C2CCCN2C(=S)Nc2cccc(C)c2)cc1OC (stereo not drawn),-59*,3,3,2,-1
